Consider 40 molecules from ChEMBL document CHEMBL1157539, “Thousands of chemical starting points for antimalarial lead identification” (Nature, 2010).

Values joined by “and” are separate entries in the source; they are usually repeats but may differ in a detail not shown here. Identical values can stand only once.

One assay concerns Plasmodium falciparum. Description: GSK_TCMDC: Inhibition of Plasmodium falciparum Dd2 in whole red blood cells, using parasite LDH activity as an index of growth. Test compounds present at 2uM. The format is functional.
`CCCc1cc2c3c(N)nc(N)nc3ccc2n1C(CC)CC` had an Inhibition of 73%.

The molecule `Clc1cccc(Nc2ccc3c(N4CCCCC4)ncnc3n2)c1` registered an Inhibition of 93%.

Molecule `CC(C)(C)c1ccc(NC(=O)c2ccc(CN3CCCN(Cc4cccc(Cl)c4)CC3)cc2)cc1.O=C(O)C(F)(F)F` showed an Inhibition of 7%.

`CC[C@H]1CN2CCc3cc(OC)c(OC)cc3[C@@H]2C[C@@H]1C[C@H]1NCCc2cc(OC)c(OC)cc21` [EMETINE]: the Inhibition is on record as 99%.

`Nc1ccc(Oc2ccc(Cc3cnc(N)nc3N)cc2)cc1`: the Inhibition is 5%.

The molecule `O=C1OC(c2cc3ccccc3n2S(=O)(=O)c2ccccc2)(c2cc3ccccc3n2S(=O)(=O)c2ccccc2)c2ccccc21` registered an Inhibition of 78%.

For `CNc1ccc(CNCc2cccc(-c3ccc(-c4nc5ccccc5[nH]4)cc3)c2)cc1.O=C(O)C(F)(F)F`, the Inhibition stood at 80%.

`Cc1cc(-c2cccc(CNC3CCCC3)c2)ccc1S(=O)(=O)NCCN1CCCC1.O=C(O)C(F)(F)F` displayed an Inhibition of 7%.

In turn, `CCN1CCC(NCc2ccc(-c3ccc(Cl)s3)cc2)CC1` displayed an Inhibition of 23%.

In turn, `O=C(/C=C/c1ccc(Cl)c(Cl)c1)NCCCCCN1CC[C@H](NC(=O)c2sc3ccccc3c2Cl)C1` yielded an Inhibition of 3%.

As to `CCCCCCn1c(Sc2ccc(C#N)c([N+](=O)[O-])c2)nnc1-c1ccc(N(C)C)cc1`, the Inhibition stood at 25%.

With `Cc1ccc2c(O)c([N+](=O)[O-])c(O)nc2c1`, the Inhibition stood at 0%.

`CCn1c(-c2nonc2N)nc2c(-c3cccc(NC(=O)Nc4cccc(C#N)c4)c3)ncc(OCCCN)c21.O=C(O)C(F)(F)F` came in with an Inhibition of 80%.

`Clc1ccccc1CNc1noc(-c2sccc2Br)n1` gave an Inhibition of 93%.

With `CO/C(=C\C=C\c1cc2cc(Cl)c(Cl)cc2[nH]1)C(=O)NCCCN1CCC(c2ccccc2)CC1`, the Inhibition stood at 92%.

As to `C=C[C@H]1CN2CC[C@H]1C[C@H]2[C@H](O)c1ccnc2ccc(OC)cc12.Cl` [QUININE HYDROCHLORIDE], the Inhibition is 79% and 99%.

Turning to `Cc1cc(O)c(CNC2CCCCC2)cc1C.Cl`, the Inhibition is 95%.

In the case of `CC(=O)N(C)/N=C/[C@H](CCc1ccccc1)NC(=O)[C@H](CC(C)C)NC(=O)c1cccc(OCCN2CCOCC2)c1`, the Inhibition was 65%.

`CC(C)(C)CNCC(C)(C)c1nc(-c2ccc(Cl)c(O)c2)c(-c2ccncc2)[nH]1.Cl` yielded an Inhibition of 98%.

Molecule `COc1ccc2c(=NN=Cc3ccc(OC)c4ccccc34)cc(C)[nH]c2c1` returned an Inhibition of 99%.

Regarding `COc1ccc2ncc(F)c(CCN3CC[C@@H](CNCc4cc5c(cn4)OCS5)C3)c2n1.Cl`, the Inhibition came out at 29%.

The molecule `Cl.O=C(NCCCCN1CCC(c2ccc3ccccc3c2O)CC1)c1ccc(-c2ccc(Cl)cc2)cc1` displayed an Inhibition of 99%.

The molecule `CN1CCN(Cc2cccc(-c3ccc4c(Nc5cc(O)c(Cl)cc5F)ccnc4c3)c2)CC1` returned an Inhibition of 100%.

`Clc1cccc(CNC2CCN(CC3CCCCC3)CC2)c1.O=C(O)C(F)(F)F` displayed an Inhibition of 24%.

For `CC(=O)OCCN1C(=O)c2ccc3c4c(ccc(c24)C1=O)C(=O)N(CCOC(C)=O)C3=O`, the Inhibition is given as 1%.

Turning to `O.O=C1C([N+](=O)[O-])=C(O)c2c(F)cccc21`, the Inhibition is reported as 13%.

On to `CCNC(=O)N1CCc2ccc(Oc3nc(NCc4ccccc4OC)ncc3C)cc2CC1.O=C(O)C(F)(F)F`, for which the Inhibition came out at 76%.

In turn, `OCCN1CCN(C(=S)NC2CCCCC2)CC1` yielded an Inhibition of 0%.

As to `COC(=O)c1cc(/C(C)=N/Nc2nc3ccccc3[nH]2)ccc1O`, the Inhibition came to 75%.

The molecule `CN(C)c1cccc(-c2cnc3ccc(NCc4cccc(Cl)c4)nn23)c1` came in with an Inhibition of 98%.

The molecule `CC(=O)Nc1ccc(S(=O)(=O)N2CCN(c3nc(NC4CCCC4)c4ccccc4n3)CC2)cc1` came in with an Inhibition of 2%.

As for `Nc1cccc(CNCc2cccc(-c3cccc(-c4nc5ccccc5[nH]4)c3)c2)c1.O=C(O)C(F)(F)F`, the Inhibition is listed as 84%.

The molecule `C=C[C@]1(C)C[C@@H](OC(=O)CSC2CN3CCC2C3)[C@@]2(C)C3C(=O)CC[C@@]3(CC[C@H]2C)[C@@H](C)[C@@H]1O.Cl` (stereo not given in full) gave an Inhibition of 75%.

The molecule `CS(=O)(=O)O.O=[N+]([O-])c1ccc(CNCCCCCCNCc2ccc([N+](=O)[O-])c3ccccc23)c2ccccc12` registered an Inhibition of 98%.

`O=C(c1csc(-c2cccnc2)n1)N1CCc2cc3nccc(N4CCN5CCC[C@H]5C4)c3cc21`: the Inhibition is 78%.

For the molecule `O=C1C(=Cc2cc(Cc3ccccc3)ccc2O)SC(=S)N1Cc1ccccc1`, the Inhibition came to 53%.

As to `COc1ccc(Cn2ncc3c4c(N)nc(N)nc4ccc32)cc1OC`, the Inhibition is listed as 95%.

With `CN(C)CCNCc1ccc(-c2cccc(-c3nc4ccccc4[nH]3)c2)cc1.O=C(O)C(F)(F)F`, the Inhibition stood at 63%.

For the molecule `CC(C)(Oc1c(C2CCN(CCCCNC(=O)c3ccc(-c4ccc(C#N)cc4)cc3)CC2)ccc2c1CCCC2)C(N)=O`, the Inhibition came out at 82%.

`CCN(CC)CCCC(C)N/C(=N\c1ccccc1Br)Nc1ccc(C#N)cc1O` (stereo not given) returned an Inhibition of 0%.

Another assay relates to HepG2. Briefly: GSK_TCMDC: Percent inhibition of human HepG2 cell line. Test compounds present at 10uM. It counts as functional.
Turning to `CCCc1cc2c3c(N)nc(N)nc3ccc2n1C(CC)CC`, the Inhibition came out at 70%.

On to `Clc1cccc(Nc2ccc3c(N4CCCCC4)ncnc3n2)c1`, for which the Inhibition amounted to 54%.

Regarding `CC(C)(C)c1ccc(NC(=O)c2ccc(CN3CCCN(Cc4cccc(Cl)c4)CC3)cc2)cc1.O=C(O)C(F)(F)F`, the Inhibition came out at 43%.

`CC[C@H]1CN2CCc3cc(OC)c(OC)cc3[C@@H]2C[C@@H]1C[C@H]1NCCc2cc(OC)c(OC)cc21` [EMETINE] gave an Inhibition of 43%.

`Nc1ccc(Oc2ccc(Cc3cnc(N)nc3N)cc2)cc1` registered an Inhibition of 10%.

Take `O=C1OC(c2cc3ccccc3n2S(=O)(=O)c2ccccc2)(c2cc3ccccc3n2S(=O)(=O)c2ccccc2)c2ccccc21`: the Inhibition came to 1%.

As to `CNc1ccc(CNCc2cccc(-c3ccc(-c4nc5ccccc5[nH]4)cc3)c2)cc1.O=C(O)C(F)(F)F`, the Inhibition is 18%.

`Cc1cc(-c2cccc(CNC3CCCC3)c2)ccc1S(=O)(=O)NCCN1CCCC1.O=C(O)C(F)(F)F`: the Inhibition is reported as 38%.

For the molecule `CCN1CCC(NCc2ccc(-c3ccc(Cl)s3)cc2)CC1`, the Inhibition was 42%.

In turn, `O=C(/C=C/c1ccc(Cl)c(Cl)c1)NCCCCCN1CC[C@H](NC(=O)c2sc3ccccc3c2Cl)C1` yielded an Inhibition of 26%.

Consider `CCCCCCn1c(Sc2ccc(C#N)c([N+](=O)[O-])c2)nnc1-c1ccc(N(C)C)cc1`, for which the Inhibition is 0%.

`Cc1ccc2c(O)c([N+](=O)[O-])c(O)nc2c1` displayed an Inhibition of 3%.

`CCn1c(-c2nonc2N)nc2c(-c3cccc(NC(=O)Nc4cccc(C#N)c4)c3)ncc(OCCCN)c21.O=C(O)C(F)(F)F` displayed an Inhibition of 37%.

With `Clc1ccccc1CNc1noc(-c2sccc2Br)n1`, the Inhibition is on record as 0%.

In turn, `CO/C(=C\C=C\c1cc2cc(Cl)c(Cl)cc2[nH]1)C(=O)NCCCN1CCC(c2ccccc2)CC1` came in with an Inhibition of 33%.

In the case of `C=C[C@H]1CN2CC[C@H]1C[C@H]2[C@H](O)c1ccnc2ccc(OC)cc12.Cl` [QUININE HYDROCHLORIDE], the Inhibition is 13% and 0%.

Take `Cc1cc(O)c(CNC2CCCCC2)cc1C.Cl`: the Inhibition is 6%.

Turning to `CC(=O)N(C)/N=C/[C@H](CCc1ccccc1)NC(=O)[C@H](CC(C)C)NC(=O)c1cccc(OCCN2CCOCC2)c1`, the Inhibition is on record as 5%.

For the molecule `CC(C)(C)CNCC(C)(C)c1nc(-c2ccc(Cl)c(O)c2)c(-c2ccncc2)[nH]1.Cl`, the Inhibition is 42%.

Take `COc1ccc2c(=NN=Cc3ccc(OC)c4ccccc34)cc(C)[nH]c2c1`: the Inhibition is given as 3%.

`COc1ccc2ncc(F)c(CCN3CC[C@@H](CNCc4cc5c(cn4)OCS5)C3)c2n1.Cl` showed an Inhibition of 3%.

Take `Cl.O=C(NCCCCN1CCC(c2ccc3ccccc3c2O)CC1)c1ccc(-c2ccc(Cl)cc2)cc1`: the Inhibition was found to be 84%.

`CN1CCN(Cc2cccc(-c3ccc4c(Nc5cc(O)c(Cl)cc5F)ccnc4c3)c2)CC1` showed an Inhibition of 0%.

The molecule `Clc1cccc(CNC2CCN(CC3CCCCC3)CC2)c1.O=C(O)C(F)(F)F` registered an Inhibition of 4%.

For `CC(=O)OCCN1C(=O)c2ccc3c4c(ccc(c24)C1=O)C(=O)N(CCOC(C)=O)C3=O`, the Inhibition was 2%.

`O.O=C1C([N+](=O)[O-])=C(O)c2c(F)cccc21`: the Inhibition is 9%.

In turn, `CCNC(=O)N1CCc2ccc(Oc3nc(NCc4ccccc4OC)ncc3C)cc2CC1.O=C(O)C(F)(F)F` returned an Inhibition of 0%.

`OCCN1CCN(C(=S)NC2CCCCC2)CC1` yielded an Inhibition of 49%.

Consider `COC(=O)c1cc(/C(C)=N/Nc2nc3ccccc3[nH]2)ccc1O`, for which the Inhibition stood at 9%.

The molecule `CN(C)c1cccc(-c2cnc3ccc(NCc4cccc(Cl)c4)nn23)c1` yielded an Inhibition of 11%.

Molecule `CC(=O)Nc1ccc(S(=O)(=O)N2CCN(c3nc(NC4CCCC4)c4ccccc4n3)CC2)cc1` gave an Inhibition of 7%.

For `Nc1cccc(CNCc2cccc(-c3cccc(-c4nc5ccccc5[nH]4)c3)c2)c1.O=C(O)C(F)(F)F`, the Inhibition was 1%.

Take `C=C[C@]1(C)C[C@@H](OC(=O)CSC2CN3CCC2C3)[C@@]2(C)C3C(=O)CC[C@@]3(CC[C@H]2C)[C@@H](C)[C@@H]1O.Cl` (stereo not given in full): the Inhibition is 18%.

`CS(=O)(=O)O.O=[N+]([O-])c1ccc(CNCCCCCCNCc2ccc([N+](=O)[O-])c3ccccc23)c2ccccc12` came in with an Inhibition of 88%.

On to `O=C(c1csc(-c2cccnc2)n1)N1CCc2cc3nccc(N4CCN5CCC[C@H]5C4)c3cc21`, for which the Inhibition is recorded as 0%.

In turn, `O=C1C(=Cc2cc(Cc3ccccc3)ccc2O)SC(=S)N1Cc1ccccc1` had an Inhibition of 16%.

In turn, `COc1ccc(Cn2ncc3c4c(N)nc(N)nc4ccc32)cc1OC` gave an Inhibition of 68%.

For the molecule `CN(C)CCNCc1ccc(-c2cccc(-c3nc4ccccc4[nH]3)c2)cc1.O=C(O)C(F)(F)F`, the Inhibition is listed as 31%.

In turn, `CC(C)(Oc1c(C2CCN(CCCCNC(=O)c3ccc(-c4ccc(C#N)cc4)cc3)CC2)ccc2c1CCCC2)C(N)=O` had an Inhibition of 34%.

`CCN(CC)CCCC(C)N/C(=N\c1ccccc1Br)Nc1ccc(C#N)cc1O` (stereo not given) displayed an Inhibition of 4%.
